Among the data in article PMC11062922 (Nature Chemical Biology, 2023) are potency estimated from few doses values, retold here.

What all share (design): species or system human, MV4-11 + K-562 + COLO205 + SK-N-BE2 + OVCAR-8
In one experiment the test system is MAP4K1. The settings on record: read-out: apparent Kd, n = 1.
The next experiment deals with ERN1. The settings on record: read-out: apparent Kd, compound concentrations: 100 nM and 1000 nM (sheet 'Samples'), n = 1.
In a further experiment the test system is ATM. The settings on record: read-out: apparent Kd, n = 1.
Another experiment deals with FER. The settings on record: read-out: apparent Kd; compound concentrations:100 nM and 1000 nM (sheet 'Samples'); n = 1.
A further experiment deals with PAK4. The settings on record: read-out: apparent Kd; compound concentrations:100 nM and 1000 nM (sheet 'Samples'); n = 1.
The subject of the next experiment is RPS6KA6. The note with it: read-out: apparent Kd; compound concentrations:100 nM and 1000 nM (sheet 'Samples'); n = 1.
Another experiment relates to ULK1. The settings on record: read-out: apparent Kd; compound concentrations:100 nM and 1000 nM (sheet 'Samples'); n = 1.
The test system of a further experiment is CDC42. The note with it: read-out: apparent Kd, n = 1.
Another experiment relates to IKBKE. The note with it: read-out: apparent Kd, compound concentrations: 100 nM and 1000 nM (sheet 'Samples'), n = 1.
For the next experiment, the system named is CDC7. The note with it: read-out: apparent Kd, n = 1.
The test system of the next experiment is ICK. The settings on record: read-out: apparent Kd, n = 1.
Another experiment relates to BMP2K. The note with it: read-out: apparent Kd; compound concentrations:100 nM and 1000 nM (sheet 'Samples'); n = 1.
The subject of a further experiment is COX5A. The note with it: read-out: apparent Kd, n = 1.
The test system of a further experiment is DCTPP1. The note with it: read-out: apparent Kd; compound concentrations:100 nM and 1000 nM (sheet 'Samples'); n = 1.
A further experiment has as its system ULK3. The note with it: read-out: apparent Kd, n = 1.
A further experiment relates to TAOK2. The settings on record: read-out: apparent Kd; compound concentrations: 100 nM and 1000 nM (sheet 'Samples'), CATDS: 3.64108611477112E-2; n = 1.
Another experiment relates to GRK6. The note with it: read-out: apparent Kd; compound concentrations:100 nM and 1000 nM (sheet 'Samples'); n = 1.
The test system of another experiment is MARK4. The note with it: read-out: apparent Kd; compound concentrations:100 nM and 1000 nM (sheet 'Samples'); n = 1.
A further experiment concerns PRKX;PRKY. The settings on record: read-out: apparent Kd; compound concentrations: 100 nM and 1000 nM (sheet 'Samples'), CATDS: 3.2948163641369002E-2; n = 1.
[1] abbreviates: compound concentrations:100 nM and 1000 nM (sheet 'Samples').

Read-outs that look alike come from different tables or passages of the source.

`Cn1cc(-c2cnc(N)c3c(-c4ccc5c(c4)CCN5C(=O)Cc4ccccc4)csc23)cn1` [GSK2593074A]: in the experiment with MAP4K1 (setting [1]), the potency estimated from few doses is 1630 nM. On to `CC(C)c1nc(-c2cccc(NS(=O)(=O)c3c(F)cccc3F)c2F)c(-c2ccnc(Nc3ccc(N4CCOCC4)nc3)n2)s1` [GSK2008607A], for which, in the experiment with ERN1 (CATDS: 1.9066828422081999E-2), the potency estimated from few doses is 1650 nM. As for `Cl.Cn1c(=O)c(Cc2ccc(F)cc2F)cc2cnc(NC3CCOCC3)nc21` [RO3308757-001], the potency estimated from few doses in the experiment on ATM (setting [1]) is 247 nM; in the experiment with FER, 302 nM; with PAK4 it was 1650 nM; in the experiment on RPS6KA6, 599 nM; in the experiment with ULK1 it was 1550 nM. In the case of `Cc1ccc(O)cc1Nc1ccnc2ccc(C(C)(C)C)cc12` [GW856805X], the potency estimated from few doses with CDC42 (compound concentrations: 100 nM and 1000 nM (sheet 'Samples'), CATDS: 2.73171121323963E-2) was 1430 nM. For `CNc1nccc(-c2c(-c3ccc(F)cc3)ncn2C2CCN(C)CC2)n1` [SB-222903], the potency estimated from few doses with ATM (setting [1]) was 80.7 nM. As for `CC(C)c1nc(-c2cccc(NS(=O)(=O)c3c(F)cccc3F)c2)c(-c2ccnc(Nc3ccc(N4CCOCC4)nc3)n2)s1.Cl` [GSK1723980B], the potency estimated from few doses in the experiment with ERN1 (CATDS: 1.53606700454439E-2) was 1320 nM. Regarding `Cn1cc(-c2ccc3c(c2)CCN3C(=O)Cc2cc(F)cc(C(F)(F)F)c2)c2c(N)ncnc21` [GSK2635225A], the potency estimated from few doses in the experiment on IKBKE (CATDS: 0.14106315772238301) is 1220 nM. As for `N#Cc1cccc(Nc2nccc(-c3cnn4ncccc34)n2)c1` [GW778894X], the potency estimated from few doses with CDC7 (setting [1]) is 1240 nM; in the experiment on ICK (setting [1]) it was 1.67 nM. With `O=S(=O)(CCOCc1ccc(-c2ccc3ncnc(Nc4ccc(OCc5cccc(F)c5)c(Cl)c4)c3c2)o1)c1ccccc1` [GW615311X], the potency estimated from few doses was 179 nM in the experiment with ATM (compound concentrations: 100 nM and 1000 nM (sheet 'Samples'), CATDS: 0.104410485471121); 1150 nM in the experiment with IKBKE (CATDS: 3.0296968888376598E-2).

As to `COc1cc2ncn(-c3cc(OCc4cccs4)c(C(N)=O)s3)c2cc1OC` [GSK312948A], the potency estimated from few doses is 1430 nM in the experiment on BMP2K and 1550 nM in the experiment with CDC42 (setting [1]). For the molecule `O=S(=O)(c1ccc(-c2ccnc3[nH]ccc23)cc1)N1CCCC1` [GSK846226A], the potency estimated from few doses was 848 nM with COX5A (setting [1]) and 2150 nM in the experiment on DCTPP1. Regarding `Nc1nc(N)c2nc(-c3ccccc3)[nH]c2n1` [SKF-12778], the potency estimated from few doses in the experiment with ULK3 (setting [1]) is 1140 nM. In the case of `CN1CCN(Cc2ccc(-c3ccc4c(Nc5ccc(Oc6ccccn6)cc5)ccnc4c3)o2)CC1` [GW567140X], the potency estimated from few doses in the experiment with CDC42 (compound concentrations: 100 nM and 1000 nM (sheet 'Samples'), CATDS: 3.5970497134968603E-2) is 1290 nM. As for `CN1CCN(Cc2ccc(NC(=O)Nc3ccc(N(C)c4ccnc(Nc5ccc(CS(C)(=O)=O)cc5)n4)cc3)cc2)CC1.Cl` [GW827654A], in the experiment with MAP4K1 (compound concentrations: 100 nM and 1000 nM (sheet 'Samples'), CATDS: 4.9471634979456398E-2), the potency estimated from few doses was 557 nM.

For `Fc1ccc(-c2c(-c3ccncc3)[nH]c3nccnc23)cc1` [RO1155697-000], the potency estimated from few doses in the experiment with ULK1 is 1520 nM.

For the molecule `CN1CCc2ccc(Nc3nccc(-c4c(-c5cccc(NC(=O)c6c(F)cccc6F)c5)nc5ccccn45)n3)cc2C1.Cl` [GSK1010829B], the potency estimated from few doses in the experiment on TAOK2 is 1170 nM. As to `CNC(=O)c1ccccc1Nc1nc(Nc2cccc(CS(C)(=O)=O)c2)ncc1C.O=CO` [GSK1520489A], the potency estimated from few doses in the experiment on IKBKE (CATDS: 1.0336564492146301E-2) was 1110 nM; in the experiment on MAP4K1 (compound concentrations: 100 nM and 1000 nM (sheet 'Samples'), CATDS: 1.32778170160273E-2) it was 423 nM; with ULK3 (compound concentrations: 100 nM and 1000 nM (sheet 'Samples'), CATDS: 1.2201291111952599E-2), 563 nM.

As for `Cc1ccc(-n2nc(C(C)(C)C)cc2NC(=O)Nc2ccc(OCCN3CCOCC3)cc2)cc1` [BIRB0876BS], the potency estimated from few doses with COX5A (setting [1]) was 963 nM; with GRK6, 2170 nM.

Regarding `Cc1[nH]nc2c1N=C(c1ccccc1Cl)c1cc([N+](=O)[O-])ccc1N2` [RO0274406-000], the potency estimated from few doses with COX5A (compound concentrations: 100 nM and 1000 nM (sheet 'Samples'), CATDS: 8.1877347137814999E-2) was 832 nM.

Take `Nc1c(C(=O)c2ccccc2)cnn1-c1ccc(F)cc1` [RO1151246-000]: the potency estimated from few doses in the experiment on MARK4 is 1290 nM. With `Cn1cc(C2=C(c3cn(CCCCCO)c4ccccc34)C(=O)NC2=O)c2ccccc21` [RO0318053-000], in the experiment on CDC7 (compound concentrations: 100 nM and 1000 nM (sheet 'Samples'), CATDS: 8.0152233997933905E-2), the potency estimated from few doses was 1890 nM. In the case of `Cn1cc(C2=C(c3ccccc3[N+](=O)[O-])C(=O)NC2=O)c2ccccc21` [RO0317753-000], in the experiment on ICK (compound concentrations: 100 nM and 1000 nM (sheet 'Samples'), CATDS: 0.27950775870472), the potency estimated from few doses is 32.3 nM. Consider `COc1ccc(C2=C(c3cn(C)c4ccccc34)C(=O)NC2=O)cc1OC` [RO3206363-000], for which the potency estimated from few doses in the experiment with PRKX;PRKY is 1620 nM.

Regarding `Fc1cccc(COc2ccc(Nc3ncncc3C#Cc3ccccc3)cc2Cl)c1` [GW651576X], the potency estimated from few doses in the experiment with CDC42 (compound concentrations: 100 nM and 1000 nM (sheet 'Samples'), CATDS: 5.6163427913581303E-2) was 1410 nM. As to `COc1cc(F)c(F)c(F)c1C(=O)c1cnc(NC2CCN(S(C)(=O)=O)CC2)nc1N` [RO4600703-000], the potency estimated from few doses in the experiment on ICK (setting [1]) was 246 nM. With `Cn1cc(C2=C(c3cccc([N+](=O)[O-])c3)C(=O)NC2=O)c2ccccc21` [RO0317474-000], the potency estimated from few doses with CDC7 (compound concentrations: 100 nM and 1000 nM (sheet 'Samples'), CATDS: 0.13743963750211899) was 1670 nM. On to `NC(=O)c1cccnc1COc1cc(-c2ccc(N3CCOCC3)nc2)cc2ncccc12` [BI01125081], for which the figures for the potency estimated from few doses in the experiment on DCTPP1 and in the experiment with GRK6 were 1970 nM and 1700 nM, respectively. Turning to `COc1cccc(C2=C(c3cn(C)c4c(C)cccc34)C(=O)NC2=O)c1` [RO3301012-000], the potency estimated from few doses in the experiment on CDC7 (compound concentrations: 100 nM and 1000 nM (sheet 'Samples'), CATDS: 0.10055770090402801) is 1800 nM.
